# Reference: PubChem BioAssay AID893 (National Center for Advancing Translational Sciences (NCATS), 2007)
# In all, about 75,000 compounds went through this assay and about 5,700 (7.6%) were called active. Another 7% or so got no clear call; they are omitted. Calls follow the shape of the dose curve; as a rule, active = well fitted inhibition curve with a large enough effect; inconclusive = small, poorly fitted or top-dose-only effect; inactive = no such curve, though single readings can be large or run the other way. What follows is part of a selection rich in actives, with near analogues and random picks from the rest. Entries that show only a call come without a potency.
# Biological target: 3-hydroxyacyl-CoA dehydrogenase type-2 (Homo sapiens) (UniProt Q99714)
# Assay: qHTS Assay for Inhibitors of HSD17B4, hydroxysteroid (17-beta) dehydrogenase 4;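 also: the protocol describes HADH2 (HSD17B10) and not the HSD17B4 of the title; nearly all actives have a fitted effect of over 70% in size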
# Conditions: recombinant HSD17B10, NADH fluorescence kinetic; series mostly up to 57.1 µM
# Summary of the method: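 20 nM HADH2, pH 9.0 Tris/Tween; cpd preinc 15 min RT; start w/ 1 mM NAD+ + 90 uM b-hydroxybutyryl-CoA; kinetic fluor ex360/em450 q30s x 4 min; delta last-first.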
# Potency is read from the fitted curve at half-maximal effect.
SMILES,Potency,"activity change, negative = inhibition"
COc1ccc(NC(=O)CN2CCN(S(=O)(=O)c3ccc(F)cc3)CC2)cc1Cl,inactive,–
CN(C)CCCCNC(=O)c1ccc(Cc2nc3ccccc3[nH]2)cc1,inactive,–
Cc1cc(Nc2cccc(F)c2)n2ncnc2n1,inactive,–
O=C(c1ccc(F)cc1)C1CCN(CCCCc2ccccc2)CC1,inactive,–
CC[C@]1(C)CC(=O)NC1=O,inactive,–
Cc1cnc(NC(=O)CSc2nnc(-c3ccccc3)n2Cc2ccccc2)s1,inactive,–
COc1ccc2[nH]cc(CCNc3ncnc4ccc(-c5ccc(C(=O)N(C)C)cc5)cc34)c2c1,inactive,–
CC(N)=NCc1cccc(CN)c1,inactive,–
c1cncc(-c2nc(N3CCNCC3)c3ccccc3n2)c1,inactive,–
O=C(CS(=O)(=O)Cc1ccccc1)NCC1CCCO1 (centres undefined),inactive,–
c1ccc(CCc2nc(-c3ccncc3)no2)cc1,inactive,–
Cc1cc(C)cc(C#CC2C=CC(Oc3ccc(C4CCCC4)cc3)C(CO)O2)c1 (centres undefined),–,4.3% [at 11.4 µM] (inactive)
COc1cccc(C(=O)c2cc3ccc(O)cc3oc2=O)c1,inactive,–
Cc1cccc(-c2cc(=O)c3cc(C)ccc3o2)c1,31.6 µM (active),–
CCCCNC(=O)c1c[nH]c2ccc(S(=O)(=O)Nc3ccc(OCC)cc3)cc2c1=O,inactive,–
O=C(COC(=O)c1ccc(Oc2ccccc2)cc1)Nc1nnc(-c2ccccc2)o1,inactive,–
CC(C)c1ccc(-c2nn[nH]n2)cc1,inactive,–
COc1cccc(N(CC(=O)Nc2cccc(N(C)S(C)(=O)=O)c2)S(C)(=O)=O)c1,inactive,–
Cc1cc(C)c2c(n1)nn1c(N3CCN(c4cccc(Cl)c4)CC3)cc(C)nc21,3.16 µM (active),–
COc1cc(C2C(C(=O)Nc3ccccc3OC)=C(C)Nc3ncnn32)ccc1O (centres undefined),inactive,–
CCCCOC(=O)c1ccc(N2C(=O)CC(N3CCN(C/C=C/c4ccccc4)CC3)C2=O)cc1 (centres undefined),inactive,–
CC(=O)Nc1cc(C(=O)O)ccc1S(=O)(=O)c1ccc(Cl)cc1,inactive,–

SMILES,Potency,"activity change, negative = inhibition"
CCOC(=O)CC1=CC(=O)Nc2ccccc2N1,inactive,–
CC(C)NC(=O)N1CCCC2(CCN(C(=O)c3cccn3C)CC2)C1,inactive,–
O=C(Nc1ncc2c(n1)CC(c1ccco1)CC2=O)c1ccc(Cl)cc1 (centres undefined),inactive,–
Cc1ccc2nc(NC3=NCN(CCc4ccccc4)CN3)nc(C)c2c1,inactive,–
CCC1=[N+]([O-])C(C)(/C(C)=N\O)N(O)C1(C)C (centres undefined),inactive,–
COCCn1c(=O)c(-c2ccc(OC)cc2)nc2cnc(Oc3cccc(Cl)c3)nc21,inactive,–
CCOc1ccccc1C1C(C(=O)OC)=CN(C)C=C1C(=O)OC,25.1 µM (active),–
CN(c1nc2ccccc2n2c(-c3ccco3)nnc12)S(=O)(=O)c1ccccc1,1 µM (active),–
Cc1cc(C(F)(F)F)n2ncc(-c3ccccc3)c2n1,inactive,–
CN(CCCNC(=O)CN1C(=O)CC(C)(C)S(=O)(=O)c2ccccc21)C1CCCCC1,inactive,–
O=C(O)C1CCN(S(=O)(=O)N2CCOCC2)CC1,inactive,–
Cc1nnc(NC(=O)CCC(=O)N2CCC(C)CC2)s1,inactive,–
CCOc1ccc(CNC(=O)C2CCC(=O)N2C2CCCC2)cc1OC (centres undefined),inactive,–
O=C(C1CCCO1)N(Cc1ccccc1)c1ccccc1 (centres undefined),inactive,–
Cc1nc2cnc(Nc3ccccc3)nc2n(C[C@H]2CCCO2)c1=O,inactive,–
CC(NC(=O)c1ccc(Cl)cc1)C(=O)N1CCCCC1 (centres undefined),inactive,–
COC(=O)CCCCCN1C(=O)NC(c2ccc(-c3ccccc3)cc2)C(C(=O)OCc2ccccc2)=C1C (centres undefined),inactive,–
CCCC(Cl)CCCC(Cl)CCC(Cl)CCC(Cl)CCC(Cl)CCCC(Cl)CCC (centres undefined),inactive,–
Cc1ccccc1NC(=O)c1ccccc1,inactive,–
CCOC(=O)c1nc(N)sc1C(=O)OCC,inactive,–
COc1cccc(-c2nc(Nc3ccncc3)c3ccccc3n2)c1,inactive,–
c1ccc2c(Nc3ccncc3)nc(-c3ccc4c(c3)OCO4)nc2c1,25.1 µM (active),–

SMILES,Potency,"activity change, negative = inhibition"
O=C(CSc1nnc(-c2ccc(NS(=O)(=O)c3ccccc3)cc2)o1)NCC1CCCO1 (centres undefined),inactive,–
COCCn1c(=O)c(-c2cccs2)nc2cnc(N3CCN(C)CC3)nc21,20 µM (active),–
O=C(Nc1cccc(C(=O)N2CCCC2)c1)c1ccccc1,inactive,–
Cc1ccc(OCc2nc(C#N)c(N3CCCC3)o2)cc1,inactive,–
N[C@H](C(=O)O)c1ccc(C(=O)O)c(O)c1,39.8 µM (active),–
O=C1CC(c2ccccc2)C(=O)N1c1cccc(O)c1 (centres undefined),inactive,–
Cc1ccnc(-n2sc3ccccc3c2=O)n1,3.16 µM (active),–
COc1ccc(Oc2ncc3nc(C)c(=O)n(-c4ccccc4)c3n2)cc1,inactive,–
CCN(CC)c1ccc2oc(=O)c(C)nc2c1,inactive,–
C/C(CCN1CCc2nc(-c3ccccc3)c(-c3ccccc3)cc2C1)=N\O[C@@H](C)c1cn([C@@H]2COC[C@@H]2O)nn1,–,2.35% [at 11.4 µM] (inactive)
O=C(O)c1ccc(C(=O)O)c2c(C(=O)O)ccc(C(=O)O)c12,–,-1.54% [at 11.4 µM] (inactive)
Cc1ccsc1-c1nc(CSCC(=O)NCCN2CCCC2)c(C)o1,31.6 µM (active),–
COc1ccc(-c2nc(SCC(=O)N3CCOCC3)n[nH]2)cc1,inactive,–
CCc1c(C)sc(NC(=O)OC)c1C(=O)N1CCOCC1,inactive,–
O=C(CSc1nc2ccccc2o1)N1CCN(c2ccc(Cl)cc2)CC1,inactive,–
O=C(c1cc(C(F)(F)F)cc(C(F)(F)F)c1)N1CCC2(CC1)CN(c1ccncc1)C2,inactive,–
COc1ccc(C(=O)N2CCC(C(=O)Nc3cccc(C)c3)CC2)cc1OC,inactive,–
O=C(CSc1nnc(-c2cccs2)n1-c1ccccc1)NCc1ccco1,inactive,–
CCOc1ccc2nc(N3CCCN(C(=O)Nc4ccccc4C)CC3)c(C#N)cc2c1,inactive,–
CN(C(=O)COc1nnc(-c2cccs2)c(-c2cccs2)n1)c1ccccc1,inactive,–
Cc1nc2nc(COc3ccccc3)[nH]n2c(=O)c1Cc1ccccc1,inactive,–
COc1ccc(C2CC(c3ccccc3)Nc3ncnn32)cc1 (centres undefined),inactive,–

SMILES,Potency,"activity change, negative = inhibition"
COCCn1c(=O)c(-c2cccs2)nc2cncnc21,25.1 µM (active),–
CCOc1cccc(C(=O)Nc2cccnc2)c1,inactive,–
Brc1cccc(-c2nnc3n2CCC3)c1,inactive,–
CCc1cc(=O)oc2cc(C)cc(OC(C)C(=O)O)c12 (centres undefined),31.6 µM (active),–
Cc1ccc(S(=O)(=O)N2CCC(C(=O)N[C@@H](C)C(=O)NCc3ccccc3)CC2)cc1,inactive,–
Oc1cc2c(cc1O)CN(C(=S)NCCc1ccc(Cl)cc1)CCC2,15.8 µM (active),–
CCCN(CCC)CCNC(=O)c1cc2c(C)nc3ccccc3c2o1,inactive,–
COc1ccc2[nH]c(=O)c(CN(Cc3nnnn3CCc3ccccc3)CC3CCCO3)cc2c1 (centres undefined),25.1 µM (active),–
CCOc1ccc2[nH]c(=O)c(CN(CCCO)C(C)=O)cc2c1,31.6 µM (active),–
O=C(Nc1c(C(=O)N2CCCCC2)cnn1-c1ccccc1)c1ccco1,inactive,–
C=CC(=C)CCC=C(C)C,inactive,–
Cc1csc(-c2nc3ccccc3n2C)n1,31.6 µM (active),–
CCOc1ccc(OCC)c(NC(=O)CSc2nnc(Cn3cnc4ccccc43)n2C)c1,inactive,–
CCOC(=O)N1CCC(NC(=O)Cc2cn(C)c3ccccc23)CC1,inactive,–
O=c1[nH][nH]c(=O)c2cc(N3CCCC3)ccc12,31.6 µM (active),–
COc1cccc(-c2nc(S(=O)(=O)c3ccccc3)c(N3CCOCC3)o2)c1,inactive,–
C=CCc1cccc2cc(C(=O)N3CCN(C(=O)OCC)CC3)c(=O)oc12,25.1 µM (active),–
CC(=O)c1cc2c(cc1N)OCO2,inactive,–
Nc1ncnc2c1ncn2C1CC(O)C(CO)O1 (centres undefined),inactive,–
Fc1ccc2[nH]c3c(N4CCSCC4)ncnc3c2c1,25.1 µM (active),–
C=CCSc1nc2ccccc2[nH]1,inactive,–
CC1=C(C(=O)Nc2ccccc2)C(c2cccs2)C(C#N)=C(SCC#N)N1 (centres undefined),31.6 µM (active),–

SMILES,Potency,"activity change, negative = inhibition"
c1ccc(CCC2=NCCn3cccc32)cc1,inactive,–
COc1ccc(C(=O)CSc2nnc(COc3ccccc3)n2Cc2ccco2)cc1,inactive,–
C=CC(=O)c1ccc2ccccc2c1,25.1 µM (active),–
CCCn1c(=O)c2[nH]c(C3CCCC3)nc2n(CCC)c1=O,inactive,–
CN(C)CCCNC(=O)c1ccc2[nH]c3ccccc3c2c1,20 µM (active),–
CCC(=NC1CC(C)(C)NC(C)(C)C1)C1=C(O)CC(C)(C)CC1=O,inactive,–
CC(C)CC1(C(=O)NCc2ccccn2)C=CCN1C(=O)c1ccccc1 (centres undefined),inactive,–
FC(F)(F)c1ccc(CN2C[C@@H]3C(c4ccccc4)C4(c5ccccc5)CC3(C4)[C@H]2c2ccccc2)cc1 (some centres undefined),inactive,–
CCOc1ccc(NC(=O)Nc2cc(C)ccc2OC)cc1,inactive,–
O=C(CCS(=O)(=O)Cc1ccccc1F)NCCCN1CCCCC1,inactive,–
FC(F)(F)c1nnc2sc(-c3ccco3)nn12,inactive,–
Cc1cc(NC(=O)COC(=O)c2ccc(F)c(S(=O)(=O)N3CCOCC3)c2)no1,inactive,–
COc1ccc2c(=O)cc(-c3ccccc3)oc2c1O,inactive,–
CC(C)Cn1c(CCC(=O)O)ccc1-c1cccs1,31.6 µM (active),–
CCCn1c(SCC(=O)c2ccc3c(c2)OCCO3)nnc1C(C)C,inactive,–
NC[C@@H]1O[C@H](O[C@@H]2[C@H](O[C@@H]3O[C@H](CO)[C@@H](COC[C@H]4O[C@@H](CN)[C@@H](O)[C@@H](O)[C@@H]4N)[C@@H]3O)[C@@H](O)[C@@H](N)C[C@H]2N)[C@@H](N)[C@H](O)[C@@H]1O,inactive,–
COC(=O)[C@@]1(Cc2ccc(OC)cc2)[C@H]2c3cc(C(=O)N4CCCC4)n(Cc4ccc(C(F)(F)F)nc4)c3C[C@H]2CN1C(=O)c1ccccc1,inactive,–
O=C(Cc1ccccc1)n1nc(-c2ccccc2)nc1NCc1ccco1,inactive,–
N#Cc1cccc(-c2nc3cnc(N4CCNCC4)nc3n(C3CC3)c2=O)c1,3.98 µM (active),–
CCOC(=O)[C@]1(C(/C=C/c2ccco2)NC(=O)OC)CCCC1=O (some centres undefined),–,-2.18% [at 11.4 µM] (inactive)
COc1ccc(NC(=O)c2ccc(OC)cc2)cc1,inactive,–
